Inconclusive results are not listed. Values without a mark were called inactive. Calls of active or inactive are those of the source. Calls follow the shape of the dose curve; as a rule, active = well fitted curve in the direction sought with a large enough effect; inconclusive = small, poorly fitted or top-dose-only effect, or another doubt; inactive = no such curve, though single readings can be large; an effect the other way counts as inactive or inconclusive.
Columns and labels:
[1] = Quantitative High-Throughput drug screen in 47 multiple myeloma cell lines against the NCATS MIPE library collection: JIM3_ECACC cell viability assay (AID 1918963; also: nearly all actives have a fitted effect of over 35% in size)
Summary of the method: (§1)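 Approved and investigational drugs from MIPE 4.0 were added by pin tool to 500 cells per well. After 48 hours at 37C, ATP-based CellTiter-Glo luminescence indicated remaining viability.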

[2] = Quantitative High-Throughput drug screen in 47 multiple myeloma cell lines against the NCATS MIPE library collection: JIM1_ECACC cell viability assay (AID 1918964)
Summary of the method: (§2)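 CellTiter-Glo ATP luminescence gave viability after 48 h compound treatment at 37C of 500 multiple myeloma cells per well. Normalisation used DMSO-only wells as 100% and media-only wells as 0% viability; primary qHTS of approved and investigational drugs.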

[3] = Quantitative High-Throughput drug screen in 47 multiple myeloma cell lines against the NCATS MIPE library collection: Karpas25_ECACC cell viability assay (AID 1918968; also: nearly all actives have a fitted effect of over 35% in size)
Summary of the method: as §2

[4] = Quantitative High-Throughput drug screen in 47 multiple myeloma cell lines against the NCATS MIPE library collection: KMS27_JCRB cell viability assay (AID 1918970); also: nearly all actives have a fitted effect of over 30% in size
Summary of the method: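 Viability inhibition screen, 48 h compound exposure, luminescent ATP read-out.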

[5] = Quantitative High-Throughput drug screen in 47 multiple myeloma cell lines against the NCATS MIPE library collection: KMS12PE_JCRB cell viability assay (AID 1918972); also: nearly all actives have a fitted effect of over 30% in size
Summary of the method: (§3)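 Inhibition of cell viability is measured here. Each line was plated at 500 cells per well, treated with MIPE 4.0 drugs, kept 48 hours at 37C, then assayed for ATP content by CellTiter-Glo luminescence.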

[6] = Quantitative High-Throughput drug screen in 47 multiple myeloma cell lines against the NCATS MIPE library collection: KMS20_JCRB cell viability assay (AID 1918973); also: nearly all actives have a fitted effect of over 45% in size
Summary of the method: as §2

[7] = Quantitative High-Throughput drug screen in 47 multiple myeloma cell lines against the NCATS MIPE library collection: MMM1_PLB cell viability assay (AID 1918976); also: nearly all actives have a fitted effect of over 35% in size
Summary of the method: (§4)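 ATP-based luminescence (CellTiter-Glo, 5 min RT incubation) quantified surviving cells following two days' treatment with MIPE 4.0 agents at 37 °C, 5% CO2.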

[8] = Quantitative High-Throughput drug screen in 47 multiple myeloma cell lines against the NCATS MIPE library collection: NCIH929_DSMZ cell viability assay (AID 1918978); also: nearly all actives have a fitted effect of over 35% in size
Summary of the method: as §4

[9] = Quantitative High-Throughput drug screen in 47 multiple myeloma cell lines against the NCATS MIPE library collection: OCIMY1_PLB cell viability assay (AID 1918979); also: nearly all actives have a fitted effect of over 35% in size
Summary of the method: as §4

[10] = Quantitative High-Throughput drug screen in 47 multiple myeloma cell lines against the NCATS MIPE library collection: MM1R_ATCC cell viability assay (AID 1918981); also: nearly all actives have a fitted effect of over 35% in size
Summary of the method: as §4

[11] = Quantitative High-Throughput drug screen in 47 multiple myeloma cell lines against the NCATS MIPE library collection: INA6_PLB cell viability assay (AID 1918965; also: nearly all actives have a fitted effect of over 55% in size)
Summary of the method: as §3

[12] = Quantitative High-Throughput drug screen in 47 multiple myeloma cell lines against the NCATS MIPE library collection: KMS12BM_JCRB cell viability assay (AID 1918971); also: nearly all actives have a fitted effect of over 35% in size
Summary of the method: as §1

[13] = Quantitative High-Throughput drug screen in 47 multiple myeloma cell lines against the NCATS MIPE library collection: KMS26_JCRB cell viability assay (AID 1918975); also: nearly all actives have a fitted effect of over 45% in size
Summary of the method: as §1

[14] = Quantitative High-Throughput drug screen in 47 multiple myeloma cell lines against the NCATS MIPE library collection: MOLP8_DSMZ cell viability assay (AID 1918977); also: nearly all actives have a fitted effect of over 45% in size
Summary of the method: as §4

[15] = Quantitative High-Throughput drug screen in 47 multiple myeloma cell lines against the NCATS MIPE library collection: MM1S_ATCC cell viability assay (AID 1918980); also: nearly all actives have a fitted effect of over 45% in size
Summary of the method: as §4

[16] = Quantitative High-Throughput drug screen in 47 multiple myeloma cell lines against the NCATS MIPE library collection: LP1_DSMZ cell viability assay (AID 1918982); also: nearly all actives have a fitted effect of over 35% in size
Summary of the method: as §4

[17] = Quantitative High-Throughput drug screen in 47 multiple myeloma cell lines against the NCATS MIPE library collection: KMS21BM_JCRB cell viability assay (AID 1918974); conditions: ATP luminescence, 48 h; viability: at 45.8 µM (top of the series) unless noted
Summary of the method: as §2

[18] = Quantitative High-Throughput drug screen in 47 multiple myeloma cell lines against the NCATS MIPE library collection: JJN3_DSMZ cell viability assay (AID 1918966; also: nearly all actives have a fitted effect of over 50% in size)
Summary of the method: as §2

[19] = Quantitative High-Throughput drug screen in 47 multiple myeloma cell lines against the NCATS MIPE library collection: H1112_PLB cell viability assay (AID 1918967; also: nearly all actives have a fitted effect of over 30% in size)
Summary of the method: as §2
Potency is read from the fitted curve at half-maximal effect.

With `Cc1ccc(CN2CCNCC2)cc1NC(=O)CNc1ccc(F)c(F)c1` the Potency [1] was “inactive”, the Potency [2] was “inactive” and the Potency [3] was 5.9 µM (active). The Potency [4] was “inactive”, the Potency [5] was “inactive” and the Potency [6] was “inactive”. The Potency [7] was 16.6 µM (active), the Potency [8] was “inactive” and the Potency [9] was “inactive”. For the same compound, the Potency [10] was 26.4 µM (active).
In the case of `Nc1ccc(S(=O)(=O)Nc2ncccn2)cc1`, the Potency [1] is reported as “inactive”, the Potency [11] is reported as “inactive” and the Potency [3] is reported as “inactive”. For the same compound, the Potency [4] was “inactive”, the Potency [12] was “inactive” and the Potency [13] was “inactive”. The Potency [14] was “inactive”, the Potency [9] was “inactive” and the Potency [15] was “inactive”. For the same compound, the Potency [10] was “inactive” and the Potency [16] was “inactive”.
In the case of `CCC(=C(c1ccccc1)c1ccc(OCCN(C)C)cc1)c1ccccc1`, the Potency [1] is reported as 23.5 µM (active), the Potency [11] is reported as 16.6 µM (active) and the Potency [3] is reported as 18.7 µM (active). The Potency [4] was 20.9 µM (active), the Potency [12] was 26.4 µM (active) and the Potency [5] was 13.2 µM (active). For the same compound, the Potency [17] was 18.7 µM (active), the Potency [13] was 20.9 µM (active) and the Potency [7] was 23.5 µM (active). The Potency [8] was 20.9 µM (active), the Potency [9] was “inactive” and the Potency [10] was 23.5 µM (active).
For `O=C1CCC[C@@H]2[C@H]3CCC[N+]4([O-])CCC[C@@H](CN12)[C@@H]34` (stereo not given in full), the Potency [1] was “inactive”, the Potency [11] was “inactive” and the Potency [3] was “inactive”. For the same compound, the viability [17] was 154% (active), the Potency [8] was “inactive” and the Potency [9] was “inactive”. For the same compound, the Potency [16] was “inactive”.
With `Cn1c2cc(S(C)=O)sc2c2cnn(Cc3cccc(N)c3)c(=O)c21` (stereo not given) the Potency [1] was “inactive”, the Potency [2] was “inactive” and the Potency [18] was “inactive”. For the same compound, the Potency [3] was “inactive”, the Potency [5] was “inactive” and the Potency [13] was “inactive”. For the same compound, the Potency [7] was 3.32 µM (active), the Potency [8] was “inactive” and the Potency [9] was “inactive”. The Potency [15] was “inactive” and the Potency [10] was “inactive”.
For `O=C(O)Cn1nnc(-c2cc(N3CCC(Oc4cc(F)ccc4Br)CC3)no2)n1`, the Potency [1] was 16.6 µM (active), the Potency [11] was “inactive” and the Potency [19] was “inactive”. For the same compound, the Potency [12] was “inactive”, the Potency [5] was “inactive” and the Potency [13] was “inactive”. For the same compound, the Potency [14] was “inactive”, the Potency [8] was “inactive” and the Potency [10] was “inactive”. The Potency [16] was “inactive”.
In the case of `Cc1c(NC(=O)OC[C@@H]2COCCN2)cn2ncnc(Nc3ccc4c(cnn4Cc4cccc(F)c4)c3)c12`, the Potency [1] is reported as 1.32 µM (active), the Potency [11] is reported as 3.32 µM (active) and the Potency [3] is reported as 7.43 µM (active). The Potency [4] was 20.9 µM (active), the Potency [6] was 1.87 µM (active) and the Potency [8] was 18.7 µM (active). For the same compound, the Potency [9] was “inactive”.
For `CCC[C@H](NC(=O)C(C#N)=Cc1cccc(Br)n1)c1ccccc1`, the Potency [1] was 1.48 µM (active), the Potency [11] was 1.32 µM (active) and the Potency [18] was 2.09 µM (active). For the same compound, the Potency [3] was 1.48 µM (active), the Potency [4] was 7.43 µM (active) and the Potency [12] was 2.96 µM (active). The Potency [13] was 1.48 µM (active), the Potency [14] was 1.48 µM (active) and the Potency [8] was 1.05 µM (active). The Potency [9] was 6.62 µM (active), the Potency [15] was 7.43 µM (active) and the Potency [10] was 1.66 µM (active). The Potency [16] was 5.26 µM (active).
In the case of `NC(=O)c1cccc2cn(-c3ccc([C@@H]4CCCNC4)cc3)nc12`, the Potency [1] is reported as “inactive”, the Potency [11] is reported as 14.8 µM (active) and the Potency [19] is reported as 20.9 µM (active). For the same compound, the Potency [3] was “inactive”, the Potency [4] was “inactive” and the Potency [14] was “inactive”. The Potency [8] was 20.9 µM (active) and the Potency [16] was “inactive”.
In the case of `CCN(CC)CCNC(=O)c1ccc2nc(-c3ccccc3)c(-c3ccc(CN4CCC(n5c(=O)[nH]c6ccccc65)CC4)cc3)nc2c1`, the Potency [1] is reported as 0.935 µM (active), the Potency [2] is reported as 0.833 µM (active) and the Potency [18] is reported as 20.9 µM (active). The Potency [3] was 0.332 µM (active), the Potency [4] was 0.418 µM (active) and the Potency [12] was 16.6 µM (active). The Potency [5] was 0.833 µM (active), the Potency [6] was 0.296 µM (active) and the Potency [17] was 1.18 µM (active). For the same compound, the Potency [13] was 14.8 µM (active), the Potency [7] was 26.4 µM (active) and the Potency [14] was 16.6 µM (active). For the same compound, the Potency [8] was 0.743 µM (active), the Potency [9] was 20.9 µM (active) and the Potency [15] was 8.33 µM (active). The Potency [10] was 20.9 µM (active) and the Potency [16] was 18.7 µM (active).
With `O=C(O)CCCc1c[nH]c2ccccc12` the Potency [1] was “inactive”, the Potency [11] was “inactive” and the Potency [19] was “inactive”. For the same compound, the Potency [3] was “inactive”, the Potency [4] was “inactive” and the Potency [5] was “inactive”. For the same compound, the Potency [13] was “inactive”, the Potency [14] was “inactive” and the Potency [8] was “inactive”. For the same compound, the Potency [9] was “inactive” and the Potency [10] was “inactive”.
With `COc1ccc(CC2c3cc(OC)c(OC)cc3CC[N+]2(C)CCC(=O)OCCCCCOC(=O)CC[N+]2(C)CCc3cc(OC)c(OC)cc3C2Cc2ccc(OC)c(OC)c2)cc1OC` (stereo not given) the viability, percent of control [1] was 105% [at 5.15 µM], the viability (% of DMSO) [2] was 83.6% [at 5.15 µM] and the viability [19] was 104% [at 5.15 µM]. For the same compound, the viability (% of control) [3] was 100% [at 5.15 µM], the viability (% of DMSO) [4] was 108% [at 5.15 µM] and the viability (% of DMSO) [13] was 102% [at 5.15 µM]. For the same compound, the viability (% of control) [16] was 101% [at 5.15 µM].
With `N#Cc1c(O)c2c(-c3ccc(-c4ccccc4O)cc3)csc2[nH]c1=O` the Potency [1] was “inactive”, the Potency [11] was “inactive” and the Potency [3] was “inactive”. The Potency [4] was “inactive”, the Potency [12] was 5.26 µM (active) and the Potency [5] was “inactive”. For the same compound, the Potency [13] was “inactive”, the Potency [14] was “inactive” and the Potency [8] was “inactive”. The Potency [9] was “inactive”, the Potency [15] was 16.6 µM (active) and the Potency [10] was “inactive”. For the same compound, the Potency [16] was “inactive”.
With `COC(=O)c1ccc2c(C(=Nc3ccc(N(C)C(=O)CN4CCN(C)CC4)cc3)c3ccccc3)c(O)[nH]c2c1` the Potency [1] was 6.62 µM (active), the Potency [2] was 0.0469 µM (active) and the Potency [3] was 11.8 µM (active). For the same compound, the Potency [12] was 16.6 µM (active), the Potency [5] was 0.526 µM (active) and the Potency [6] was 2.64 µM (active). For the same compound, the Potency [17] was 0.0526 µM (active), the Potency [13] was 2.64 µM (active) and the Potency [14] was 9.35 µM (active). For the same compound, the Potency [8] was 5.9 µM (active), the Potency [9] was 10.5 µM (active) and the Potency [15] was 1.18 µM (active). For the same compound, the Potency [10] was 14.8 µM (active).
